Shown are actives, neighbours in structure and some others; about 7.1% of the full set was active somewhere.
SW480 rerep – induces DNA re-replication in SW480 colon adenocarcinoma cells. SW480 DNA re-replication, Hoechst DNA content imaging, 48 h. Potency, µM (titrated, usually from 46.1 µM), without a hit: at the highest dose re-replication activation, usual class: activators. hit rate 1.8% among 340,000; also: potency is read from the fitted curve at half-maximal effect; % of control where 0% means no effect; nearly all actives have a fitted effect of over 55% in size
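Image-based read-out: total Hoechst fluorescence of nuclei (405 nm excitation, 500-530 nm emission), with hits raising the fraction of high-intensity nuclei. SW480 colon cells incubated 48 hr with compounds at 37 C.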
MCF10A rereplic – DNA re-replication induction in MCF 10a cells. AID 624296. Potency, µM (series often up to 46.1 µM), without a hit: at the highest dose activity, positive = re-replication, hits mostly activators. hit rate 2.9% among 350,000. MCF 10A DNA re-replication, Hoechst nuclear intensity, 48 h; also: potency is read from the fitted curve at half-maximal effect; % of control where 0% means no effect; nearly all actives have a fitted effect of over 50% in size
PINK1 modulator – PINK1 expression modulation; AID 624263; PINK1 immunofluorescence, high-content cytometry, 24 h; hit rate 0.2% among 410,000; Potency, µM (doses to about 76.6 µM), without a hit: at the top dose activation (PINK1 increase), most hits filed as activators; active = well fitted activation curve with a large enough effect; inconclusive = small, poorly fitted or top-dose-only effect; cell line not stated here; also: potency is read from the fitted curve at half-maximal effect; % of control where 0% means no effect; nearly all actives have a fitted effect of over 65% in size
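Decision-based qHTS: stable cells, 24 h exposure to five compound concentrations, CCCP as control. Fixed cells stained for PINK1 plus nuclear, mitochondrial and cell markers, cytometer read.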
ATXN2 expr inh – inhibitors of ATXN2 expression; HEK-293 ATXN2-luciferase reporter, luminescence, 24 h; Potency, µM (top dose mostly 57 µM), inactives show at the top dose activity change, negative = inhibition, usual class: inhibitors; hit rate 0.72% among 360,000; also: potency is read from the fitted curve at half-maximal effect; % is scaled to controls: 0 for no effect and ±100 for the full control effect; nearly all actives have a fitted effect of over 55% in size
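qHTS (up to 57 uM final) was run with 24 h compound exposure of reporter cells at 37 °C. Each well was multiplexed: SteadyGlo luminescence measured ATXN2-luciferase expression after a fluorogenic Gly-Phe-AFC viability readout (25 uM final).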
S2 tox – reduces viability in counter-screen for ATXN expression inhibitors; S2 cells (HEK-293 line with an ATXN2-luciferase reporter) viability, CellTiter-Fluor protease fluorescence, 24 h; Potency, µM (titrated, usually from 56.7 µM), most hits filed as cytotoxic; hit rate 0.49% among 400,000; also: potency is read from the fitted curve at half-maximal effect; nearly all actives have a fitted effect of over 40% in size
IL1B secr inh – inflammasome signaling inhibition, IL-1 beta readout; THP-1 LPS/ATP IL-1B secretion, AlphaLISA, 16 h; active compounds read low; activity change, % at 57.5 µM; hit rate 4.7% among 360,000; in the data active = activity change below about -50%; inconclusive = mostly about -30% to -49%; also: % is scaled to controls: 0 for no effect and ±100 for the full control effect
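THP-1 cells pretreated 1 hr with compounds (up to 57.5 uM final), then stimulated with LPS (250 ng/mL final) plus ATP (1.25 mM final); secreted IL-1B measured by AlphaLISA after 16 hr, decreased signal indicating inhibition.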
Starred values were filed as active, the others as inactive; i = inactive; ? = inconclusive; . = no result given; [ ] = another dose, or the depositor's remark. Unless noted, calls follow the shape of the dose curve; as a rule, active = well fitted curve in the direction sought with a large enough effect; inconclusive = small, poorly fitted or top-dose-only effect, or another doubt; inactive = no such curve, though single readings can be large; an effect the other way counts as inactive or inconclusive.

SMILES	SW480 rerep	MCF10A rereplic	PINK1 modulator	ATXN2 expr inh	S2 tox	IL1B secr inh
NNc1nc(-c2ccccc2)c2cc(Br)ccc2n1	27%	?	1%	-18%	i	-10
COC(=O)c1cc(C(=O)N2CCOCC2)cc([N+](=O)[O-])c1	-8%	-1%	2%	-7%	i	19
COc1ccccc1-c1cc(C(F)(F)F)nc(S(=O)(=O)CCCC(=O)NCc2ccc(F)cc2)n1	?	4.1µM*	-1%	?	.	-100*
CC(=O)Nc1c(Cl)cc2c(c1Cl)Cc1cc(N)ccc1-2	-6%	22%	1%	-7%	i	-16
CCCCc1nc2ccccc2n1CC(=O)N(COCC)c1c(C)cccc1CC	.	.	2%	-10%	i	.
Nc1nn(-c2ccccc2)c(N)c1N=Nc1ccc2c(c1)OCO2	16µM*	?	6%	66%	?	-97*
Cc1ccc(CN2CC(C(=O)Nc3ccncc3)CC2=O)cc1 (configuration not stated)	-4%	-7%	2%	-5%	i	34
Cn1c(=O)n(C/C=C/c2ccccc2)c(=O)c2c1nc1n2CCN1c1ccccc1	.	.	1%	.	.	.
Cc1ccc2cc3c(N)c(C(=O)Nc4c(C)[nH]c(=O)[nH]c4=O)sc3nc2c1	-4%	11%	32µM*	4%	i	16
COc1ccc(CNC(=O)c2cnc3sc(N4CCCCCC4)nn3c2=O)cc1	.	.	3%	.	.	.
Fc1ccccc1CNC(=S)Nc1cccc(C(F)(F)F)c1	8%	?	?	-21%	i	-98*
c1ccc(-n2cc(CN3CCCC3)c(-c3ccc4c(c3)OCO4)n2)cc1	-6%	0%	3%	-20%	i	?
COc1ccc(OC)c(CNc2ncnc3onc(-c4ccc(Cl)cc4)c23)c1	.	.	3%	-5%	?	.
O=C(O)c1cccc(-c2nc3ccccc3[nH]2)c1	0%	-1%	0%	14µM*	i	11
COc1ccc2oc(=O)cc(-c3cc4cccc(OC)c4o3)c2c1	1%	-3%	5%	1%	i	26
CC(C)C[C@@H](CN1CCCC1CN1C(=S)NC[C@@H]1Cc1ccc(O)cc1)N1C[C@H](Cc2ccc(O)cc2)N(CCc2ccccc2)C1=S (some centres not stated)	13%	10%	2%	?	28µM*	0
COc1ccc(NCc2nn(CC(=O)c3ccc(Br)cc3)c3[n+]2CCCCC3)cc1	-2%	-1%	0%	10%	?	?
CC(=O)Nc1ccc(S(=O)(=O)c2c(N)n(CCN3CCOCC3)c3nc4ccccc4nc23)cc1	-1%	10%	6%	1%	?	-7
CC(C)OP(=O)(CP(=O)(OC(C)C)OC(C)C)OC(C)C	.	.	.	3%	i	.
O=C(c1c[nH]c(C(=O)C(Cl)(Cl)Cl)c1)c1c(F)cccc1F	?	?	1%	0%	i	-99*
Cc1ccc2c(c1)nnn2C1CCN(CC(=O)Nc2ccccc2N2CCOCC2)CC1	11%	0%	?	-28%	?	-53*
Cc1cccc(C)c1NC(=O)c1sc(-n2nc(C)c(Cc3ccccc3)c2C)nc1C	.	.	2%	.	.	.
O=C(c1cc(C2CC2)nn1-c1ccccc1)N1CCN(c2ccccn2)CC1	1%	-2%	4%	0%	i	-63*
CC(C)N1C(=O)/C(=C/c2nc3ccccc3c(=O)n2-c2ccccc2)c2ccccc21	?	16µM*	-3%	?	?	-96*
C[C@H](CO)N1C[C@H](C)[C@@H](CN(C)Cc2ccc(Cl)c(Cl)c2)Oc2c(NC(=O)CCC(F)(F)F)cccc2C1=O	-2%	?	-1%	?	?	-70*
SMILES	SW480 rerep	MCF10A rereplic	PINK1 modulator	ATXN2 expr inh	S2 tox	IL1B secr inh
OC1(c2ccc(Cl)cc2)CN(c2ccccc2)C2=[N+]1CCS2 (configuration not stated)	?	8%	5%	.	i	-78*
COc1ccc2nc(NC(=O)c3ccc(NC(=O)C4CCCO4)cc3)sc2c1 (configuration not stated)	?	21µM*	8%	-3%	i	-2
COc1ccccc1N1CCN(C(=O)/C=C/c2c(Cl)nc3ccccn23)CC1	-9%	-3%	0%	?	?	-61*
O=C(c1cccc(C(F)(F)F)c1)C1CCCN(Cc2cccn2-c2ccccn2)C1 (configuration not stated)	13%	-3%	14%	-38%[11.3 µM]	?	-91*
CCN1/C(=C/c2cc[n+](CCCS(=O)(=O)[O-])c3ccccc23)Sc2ccccc21	-7%	-2%	0%	.	i	-13
COc1ccc(CC(=O)NNC2=Nc3cccc4cccc2c34)cc1	16µM*	21µM*	7%	-38%	.	.
C=CC[C@@H](Cc1ccc(F)cc1)C(=O)OC[C@@H]1CCCN1C(=O)[C@H](CC=C)CC(=O)N[C@H](CO)Cc1ccccc1	18%	?	-1%	?	.	-70*
CCN(C(=S)NC(=O)c1ccccc1Br)C1CCCCC1	0.52µM*	3%	1%	-1%	?	0
Fc1cc(-c2cccc3ncc(-c4cnn(C5CCNCC5)c4)nc23)cc(F)c1CN1CCOCC1	.	.	.	24µM*	.	.
COc1ccc(-n2nc3ccc(N)cc3n2)cc1Cl	21µM*	?	1%	.	i	-16
CC1CCN(CC(=O)Nc2ccc(S(=O)(=O)N3CCCCC3)cc2)CC1	12%	2.3µM*	2%	-19%	i	0
CCOc1ccc(S(=O)(=O)N2CCC(C(=O)N3CCCCCC3)CC2)cc1C	24%	5%	-1%	-18%	i	-52*
CC(C)=CCC/C(C)=C/CNC(=O)C[C@H]1C[C@H](C(=O)N(C(C)C)C(C)C)[C@@]2(C)c3[nH]c4ccc(Cl)cc4c3CCN2C1=O	19%	-3%	1%	3%	i	38
O=C(Nc1ccc(N2CCCCC2)c(C(=O)O)c1)c1ccco1	-6%	-1%	0%	8%	i	0
O=C(Nc1nnc(-c2ccccc2SCc2ccccc2)s1)Nc1ccccc1F	3.7µM*	2%	8%	15%	?	60
COc1ccc(-c2onc(C)c2C)cc1S(=O)(=O)Nc1cc(Cl)ccc1C	.	.	7%	.	.	.
CC(C)C(=O)N1CCN(S(=O)(=O)c2ccc3ccccc3c2)CC1	2.9µM*	1%	-1%	-17%	i	-2
CCN(C(=O)C1CCN(S(=O)(=O)c2ccc3c(c2)CCCN3C(=O)C2CCC2)CC1)c1cccc(C)c1	.	.	-2%	9%	i	.
Cc1ccc2nc(C)cc(Nc3ccc4c(c3)OCCO4)c2c1	3%[9.22 µM]	0%	-2%	-19%	?	?
Cc1noc2ncnc(Sc3ccc(Br)cc3)c12	14%	13µM*	4%	-11%	i	-101*
CCOc1ccc(-c2nc(C#N)c(N3CCN(C)CC3)o2)cc1	?	19%	1%[38.3 µM]	-7%	i	?
